Experimental data published in PubChem BioAssay AID2057 (The Scripps Research Institute Molecular Screening Center, 2009).
Among all 320,000 compounds or so, about 2,100 (0.66%) were called active. The list comes from a sample in which actives are over-represented; it also holds similar structures and randomly drawn compounds. Values without a mark were called inactive.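 The calls were made as follows: active = inhibition above the mean inhibition of all tested compounds plus 3 SD, set per campaign (cut at about 40% in these data); inactive = the rest.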

target: Induced myeloid leukemia cell differentiation protein Mcl-1 (Homo sapiens) (UniProt Q07820); assay: MCL1-BIM peptide interaction disruptors – biochemical, fluorescence polarization, primary screen (AID 2057); conditions: GST-MCL1 / FITC-Bim-BH3 fluorescence polarization; at 10.9 µM; active compounds read high;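 also: 0% = DMSO wells and 100% = unlabeled Bim-BH3 peptide control; higher means more loss of mP so more displacement of Bim peptide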
Sequence (Q07820 whole entry, looked up): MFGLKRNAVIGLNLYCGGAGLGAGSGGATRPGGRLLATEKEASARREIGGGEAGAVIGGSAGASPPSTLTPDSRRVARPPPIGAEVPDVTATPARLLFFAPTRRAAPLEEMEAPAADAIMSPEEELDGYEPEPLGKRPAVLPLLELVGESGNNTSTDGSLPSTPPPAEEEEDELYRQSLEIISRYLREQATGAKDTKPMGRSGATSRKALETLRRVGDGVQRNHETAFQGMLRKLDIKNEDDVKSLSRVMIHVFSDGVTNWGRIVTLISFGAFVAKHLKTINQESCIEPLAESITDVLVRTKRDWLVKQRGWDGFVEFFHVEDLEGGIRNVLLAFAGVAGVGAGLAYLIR

| Structure (SMILES) | inhibition |
| --- | --- |
| O=C1N[C@@H](Cc2ccccc2)C(=O)N2[C@@H]3N(S(=O)(=O)c4ccc(F)cc4)c4ccccc4[C@]3(Br)C[C@@H]12 | 8.03% |
| O=C1c2ccccc2C(=O)N1c1cccc2ccccc12 | 2.1% |
| O=C(CCCn1c(SCC(=O)c2ccc(F)cc2)nc2ccccc2c1=O)NCc1ccco1 | 2.72% |
| COC(=O)C1CCN(C(=O)c2cc(=O)[nH]c3ccccc23)CC1 | -5.36% |
| Cc1ccc(C(=O)Nc2ccc3c(c2)OCO3)cc1S(=O)(=O)N1CCCCC1 | 7.58% |
| COC(=O)c1sc(NC(=S)NC(=O)c2ccc(C)cc2)nc1C | 98.3% (active) |
| C=CCN1C=C2C(=O)C(C)(OC(=O)CCc3ccccc3)C(=O)C=C2C=C1c1ccc(C#N)cc1 (configuration not stated) | 23.9% |
| Oc1[nH]c2ccc(Br)cc2c1N=Nc1nn[nH]n1 | 6.9% |
| Cc1nc2cc(S(=O)(=O)C(F)(F)F)ccc2s1 | -1.41% |
| C=CCn1c(SCc2csc(C)n2)nc2scc(-c3ccc(C)o3)c2c1=O | -8.6% |
| CC(=O)c1ccc(N2C(=NC(=O)C(C)C)SC3CS(=O)(=O)CC32)cc1 (configuration not stated) | 2.13% |
| COc1cccc(C2Nc3cccc4cccc(c34)N2)c1 | 22.2% |
| CCC(=O)c1cc(F)ccc1OCC(=O)Nc1ccc2c(c1)OCCO2 | -2.34% |
| CCN(CC)C(=O)Oc1ccc(Br)cc1C(=O)Nc1ccc(F)c(Cl)c1 | 1.92% |
| Cc1cccn2c(=O)c3cc(C(=O)NCC4CCCO4)c(=N)n(Cc4ccc(F)cc4)c3nc12 (configuration not stated) | -4.4% |
| O=C(COC(=O)C1CCN(S(=O)(=O)c2ccc3c(c2)OCCO3)CC1)Nc1ccccc1OC(F)F | 0.49% |
| NC1=NC2(CCCCC2)N(c2ccc(F)cc2F)C(N)=N1 | 10.2% |
| CCN(CC)S(=O)(=O)c1ccc2[nH]c(=O)cc(C(=O)N(C)C3CCS(=O)(=O)C3)c2c1 (configuration not stated) | 7.4% |
| Cc1cc(C)n(-c2nnc(C)n2NC(=O)c2cccc(Cl)c2)n1 | -1.3% |
| O=C(C1=C(O)C(=O)N(c2ncccn2)C1c1cccs1)c1ccco1 (configuration not stated) | 117% (active) |
| CCOc1cc(C(=S)N2CCOCC2)ccc1OS(=O)(=O)c1ccc(Br)cc1 | 2.62% |
| COc1ccccc1/C=C/C(=O)NC(=S)N1CCOCC1 | -5.3% |
| CCOc1ccc(N2CC(C(=O)NCCN3C(=O)S/C(=C\c4cccnc4)C3=O)CC2=O)cc1 (configuration not stated) | -2.41% |

| Structure (SMILES) | inhibition |
| --- | --- |
| COc1ccc(Cl)cc1NC(=O)CCS(=O)(=O)c1cc2c(cc1C)NC(=O)CO2 | 8.54% |
| CC(=O)N1c2ccc(S(=O)(=O)N3CCC(C(=O)NC4CCCCC4C)CC3)cc2CC1C (configuration not stated) | 2% |
| O=C(CSc1ncccn1)N1CCCC1 | 9.67% |
| CC(C)(CNC(=O)Cc1ccc(Cl)cc1Cl)N1CCOCC1 | 4.7% |
| O=c1[nH]c(=O)c2nc3ccccc3nc2[nH]1 | 40.2% (active) |
| CS(=O)(=O)Nc1ccccc1N=C(c1ccccc1)c1ccccc1 | -1.05% |
| CCN1CCN(CC(=O)c2cc(OC)c(OC)c(OC)c2)CC1 | 0.87% |
| Cc1cccn2c(=O)c3cc(C(=O)NCCN4CCOCC4)c(=N)n(Cc4cccnc4)c3nc12 | 46.7% (active) |
| Cc1cc(/C=C2\SC(=O)N(C)C2=O)c(C)n1-c1cccc(C(=O)O)c1 | 10.5% |
| COC(=O)c1sc(=S)n(-c2ccc(Cl)cc2)c1C | 1.56% |
| COCCOC(=O)c1sc(=S)n(CCOC)c1N | 105% (active) |
| Cc1nn(-c2cc(Cl)ccc2N)c(=O)c2ccccc12 | 0.14% |
| Oc1ccc2ccccc2c1N=Nc1nccs1 | 61.4% (active) |
| Cn1c(-c2ccc(C(F)(F)F)cc2)cc2onc(-c3ccccc3)c2c1=O | 4.36% |
| CCN(CC(=O)NCc1cccs1)c1nnnn1-c1ccccc1 | 3.16% |
| COc1ccccc1NC(=O)CSc1nc2sc3c(c2c(=O)n1-c1ccccc1)CCN(C)C3 | -0.79% |
| CCOC(=O)C1CCN(C(=O)Nc2ccc(C)c(Cl)c2)CC1 | 4.72% |
| COc1cccc(-c2nc(CS(=O)CC(=O)NCc3ccc(F)cc3)c(C)o2)c1 (configuration not stated) | 0.44% |
| CSc1ccccc1-c1nnc(-c2ccc(Cl)cc2)o1 | -2.22% |
| O=C1CCN(C(=O)Nc2ccccc2)N1 | -0.78% |
| COC(=O)C1=C(Nc2ccc(C)cc2)C=C(C)C(C(=O)OC)C1c1ccc(F)cc1 (configuration not stated) | -0.87% |
| N#CC1=C(N)C(C#N)(C#N)[C@H](c2ccsc2)[C@H]2COCC=C12 | 32.7% |
| CCN(CC)C(=O)CC(c1ccc2c(c1)OCO2)c1c(OC)cc(OC)c2c(-c3ccccc3)cc(=O)oc12 (configuration not stated) | 2.43% |

| Structure (SMILES) | inhibition |
| --- | --- |
| COC(=O)c1cc(NS(=O)(=O)c2ccc3c(c2)c(=O)n(C)c(=O)n3C)cc(C(=O)OC)c1 | 3.04% |
| Cc1cc(C)cc(NC(=O)NCc2ccccn2)c1 | 1.97% |
| Cc1cc(-c2csc(N)n2)c(C)n1Cc1ccccc1 | 6.96% |
| CN(C)c1ccc(Nc2c3c4c(cccc4n(C)c2=O)C(=O)c2ccccc2-3)cc1 | 55.2% (active) |
| Cc1cccn2c(=O)c3cc(C#N)c(=O)n(CCCN4CCOCC4)c3nc12 | 23.2% |
| Cc1cc(-c2nnc(SCC(=O)Nc3ccc(S(N)(=O)=O)cc3)n2N)n[nH]1 | -7.81% |
| O=C1c2ccccc2C(=O)N1CCC(O)C[N+](=O)[O-] (configuration not stated) | 0.99% |
| COc1ccc(Nc2nc(-c3cccnc3)nc3ccccc23)cn1 | 128% (active) |
| CS(=O)(=O)N1CCc2nc(-c3ccccc3)sc2C1 | 7.75% |
| COc1ccc(CNc2nnnn2C)cc1 | 2.94% |
| Cc1cc(C)c(CN2CCN(C(=O)Cn3ccc(NC(=O)OCc4ccccc4)nc3=O)CC2)c(C)c1 | 2.72% |
| CSCCC(NC(=O)c1ccc(Cl)cc1Cl)C(=O)NNC(=O)c1csc(N2CCOCC2)n1 (configuration not stated) | 12.3% |
| Cn1c2ccccc2c(=O)c2c(=O)n(Cc3ccco3)c(COc3ccccc3)nc21 | 60.6% (active) |
| COCCNC(=O)Nc1ccc2nc(-c3ccco3)c(-c3ccco3)nc2c1 | 131% (active) |
| CC(Oc1ccccc1)C(=O)Nc1c2c(nn1-c1ccccc1)CS(=O)C2 (configuration not stated) | 3.14% |
| O=C(COC(=O)c1n[nH]c2ccccc12)NCc1ccccc1 | -0.26% |
| Cc1c(C)c(C)c2[nH]c(=S)[nH]c2c1C | -26% |
| Cc1ccc(C(=O)N/N=C\c2cc(Br)c(Br)o2)cn1 | 46% (active) |
| O=C(OCC1OC(Oc2ccc(O)cc2)C(O)C(O)C1O)c1ccccc1 (configuration not stated) | -1.58% |
| Cc1cc(C)n2nc(C(=O)Oc3ccc4c(c3)OCO4)nc2n1 | 3.36% |
| COc1ccc(NC(=O)CN(C)C(=O)c2cc(-c3ccc(C)o3)nc3ccccc23)cc1 | 4.98% |
| CN(CCOc1ccccc1)C(=O)c1cc(-c2ccco2)nc2ccccc12 | 46% (active) |
| CN(C)/C=C1/Nc2ccccc2C1=O | 5.28% |

| Structure (SMILES) | inhibition |
| --- | --- |
| Clc1ccccc1CSc1nnc(-c2ccco2)c(-c2ccco2)n1 | 79.9% (active) |
| COc1cc(/C=N\Nc2ccc([N+](=O)[O-])cn2)ccc1OCC(=O)O | -10.5% |
| COCc1cc(=O)n2[nH]c(C)c(-c3ccccc3)c2n1 | 10.3% |
| Nc1nc(NCC(=O)O)nc(N2CCCCCC2)c1[N+](=O)[O-] | 1.22% |
| CCC1SC2=NCCN2C1(O)c1ccc(Cl)cc1 (configuration not stated) | 7.57% |
| CCSc1nc2sc3c(c2c(=O)[nH]1)CC(C)(C)OC3 | 7.1% |
| COc1ccc(C2C=C(c3ccc(Br)cc3)Nc3nc(NS(C)(=O)=O)nn32)cc1 (configuration not stated) | 175% (active) |
| Cc1cccc[n+]1CC(=O)c1ccccc1 | 9.96% |
| CCCCn1c(N)c(N(CCOC)C(=O)c2sc3ccccc3c2Cl)c(=O)[nH]c1=O | -3.09% |
| CN1c2ccc(C=O)c3c(C=O)ccc(c23)N(C)C1(C)C | 167% (active) |
| CC12CCC(C(=O)N(c3cccc(Cl)c3)C1=O)C2(C)C (configuration not stated) | 4.99% |
| Cc1sc(NC(=S)NC(=O)c2cccs2)nc1-c1ccc(CC(C)C)cc1 | -5.44% |
| Cn1cnnc1SCc1nnc(-c2ccccc2Br)o1 | 5.99% |
| Cc1cc(C)nc(-n2ncc3c2CC(c2ccc(C(C)C)cc2)CC3=O)n1 (configuration not stated) | 2.19% |
| CSc1ccccc1NC(=O)c1cnc2sc(C)cn2c1=O | 3.46% |
| O=C(CNC(=O)c1ccc(F)cc1)c1ccccc1 | -5.56% |
| CN1CCc2nc(SC(C(=O)O)c3ccccc3)c(C#N)c(-c3cccs3)c2C1 (configuration not stated) | 45.7% (active) |
| Cc1cc(N2C(=O)C(O)=C(C(=O)c3ccc(C)o3)C2c2ccc(OCc3ccccc3)cc2)no1 (configuration not stated) | 10.4% |
| C/C=C\C=C\C(=O)N1CC2(CC(c3cccc(NC(=O)/C(C)=C\C)c3)=NO2)C[C@H]1C(N)=O (some centres not stated) | 0% |
| CCOC(=O)C(Cc1ccccc1)NC(=O)CCC(=O)c1ccc(OC)cc1 (configuration not stated) | 4.46% |
| Cc1ccc(C2C(C#N)C(C#N)N3CCCN23)cc1 (configuration not stated) | -13.7% |
| CC[C@]1(O)CC2CN(CCc3c([nH]c4ccccc34)[C@@](C(=O)OC)(c3cc4c(cc3OC)N(C=O)[C@H]3[C@@](O)(C(=O)OC)[C@H](OC(C)=O)[C@]5(CC)C=CCN6CC[C@]43[C@@H]65)C2)C1 (some centres not stated) | 20.2% |
| C=CCNc1nnc(C)c2ccccc12 | -0.12% |
